Measurements as given in paper PMC8136818, “Evolving origin-of-transfer sequences on staphylococcal conjugative and mobilizable plasmids—who’s mimicking whom?”.

T1: SmpO45 (Staphylococcus aureus plasmid pWBG745, UniProt UPI0001BEA8D3 1-84)
T1 sequence: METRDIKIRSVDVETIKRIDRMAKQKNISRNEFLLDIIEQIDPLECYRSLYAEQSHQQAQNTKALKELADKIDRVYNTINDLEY

T2: SmpO49 (Staphylococcus aureus plasmid pWBG749, UniProt UPI0001BEA96A 1-84)
T2 sequence: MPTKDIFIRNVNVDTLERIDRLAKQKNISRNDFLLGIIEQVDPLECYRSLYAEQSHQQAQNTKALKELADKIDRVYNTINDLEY

T3: SmpOSep (Staphylococcus epidermidis VCU120)
T3 chain: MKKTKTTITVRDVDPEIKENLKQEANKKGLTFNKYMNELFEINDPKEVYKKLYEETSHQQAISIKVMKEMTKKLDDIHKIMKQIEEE

T4: SmpOUNa (plasmid pC02)
T4 chain: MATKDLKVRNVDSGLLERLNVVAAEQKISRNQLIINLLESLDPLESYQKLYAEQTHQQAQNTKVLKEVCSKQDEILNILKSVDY

T5: SmpO408 (Staphylococcus aureus M0408)
T5 chain: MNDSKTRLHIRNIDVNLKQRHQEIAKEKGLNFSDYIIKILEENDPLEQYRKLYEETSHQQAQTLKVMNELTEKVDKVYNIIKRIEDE

T6: SmpO49-F7K (Staphylococcus aureus plasmid pWBG749, UniProt UPI0001BEA96A 1-84, F7K)
T6 sequence: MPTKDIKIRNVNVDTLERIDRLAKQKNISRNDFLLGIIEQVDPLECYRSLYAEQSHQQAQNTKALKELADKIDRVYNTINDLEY

B1: ossA45-13 (dsDNA)
DNA 1: ATTGTGGGGTCAGTTT
DNA 2: AAACTGACCCCACAAT
B2: ossA49-4 (dsDNA)
DNA 1: TTTTTGATATCACTAT
DNA 2: ATAGTGATATCAAAAA
B3: OT49.4 (dsDNA)
DNA 1: GTTTTTATGATATCACTATGAAATGTCCTA
DNA 2: TAGGACATTTCATAGTGATATCATAAAAAC
B4: OT45.11 (dsDNA)
DNA 1: TATGGGGTCATATTTCCCTTATGCTCTTAC
DNA 2: GTAAGAGCATAAGGGAAATATGACCCCATA
B5: ossA45-9 (dsDNA)
DNA 1: ATTGTGGGCTCACTTT
DNA 2: AAAGTGAGCCCACAAT
B6: ossA45-15 (dsDNA)
DNA 1: ATTGTGGGGTCACTAT
DNA 2: ATAGTGACCCCACAAT
B7: ossA45-5 (dsDNA)
DNA 1: ATTGAGGGGTCACTTT
DNA 2: AAAGTGACCCCTCAAT
B8: ossA45-12 (dsDNA)
DNA 1: ATTGTGGGGTCTCTTT
DNA 2: AAAGAGACCCCACAAT
B9: OT49.3 (dsDNA)
DNA 1: GACACTAGGTGTTTTTATGATATCACTATG
DNA 2: CATAGTGATATCATAAAAACACCTAGTGTC
B10: ossA49-3 (dsDNA)
DNA 1: TTAATGATATCACTAT
DNA 2: ATAGTGATATCATTAA
B11: ossBUNa (dsDNA)
DNA 1: AAAATGGGTACATATT
DNA 2: AATATGTACCCATTTT
B12: ossA49-5 (dsDNA)
DNA 1: TTTAAGATATCACTAT
DNA 2: ATAGTGATATCTTAAA
B13: ossA45-10 (dsDNA)
DNA 1: ATTGTGGGGACACTTT
DNA 2: AAAGTGTCCCCACAAT
B14: ossA49-16 (dsDNA)
DNA 1: TTTATGATATCACTAA
DNA 2: TTAGTGATATCATAAA
B15: ossA45 C11G (dsDNA)
DNA 1: ATTGTGGGGTGACTTT
DNA 2: AAAGTCACCCCACAAT
B16: ossA49-2 (dsDNA)
DNA 1: TATATGATATCACTAT
DNA 2: ATAGTGATATCATATA
B17: ossA49 (dsDNA)
DNA 1: TTTATGATATCACTAT
DNA 2: ATAGTGATATCATAAA
B18: OTUNa For/Rev_14 (dsDNA)
DNA 1: TTGAAATATCTGGCTTCGCCAGATTACCCA
DNA 2: TGGGTAATCTGGCGAAGCCAGATATTTCAA
B19: ossAUNa (dsDNA)
DNA 1: GTGACCCCCATAAGAT
DNA 2: ATCTTATGGGGGTCAC
B20: OT45.10 (dsDNA)
DNA 1: CCCCATAAAATATGGGGTCATATTTCCCTT
DNA 2: AAGGGAAATATGACCCCATATTTTATGGGG
B21: OT49.10 (dsDNA)
DNA 1: CTATCATTGTCCGATGATAGCAAATTCCCC
DNA 2: GGGGAATTTGCTATCATCGGACAATGATAG
B22: ossA45-4 (dsDNA)
DNA 1: ATTCTGGGGTCACTTT
DNA 2: AAAGTGACCCCAGAAT
B23: ossA49-12 (dsDNA)
DNA 1: TTTATGATATCTCTAT
DNA 2: ATAGAGATATCATAAA
B24: OT45.5 (dsDNA)
DNA 1: GGTCACTTTAAATTCTTTAAAACCCTTGAA
DNA 2: TTCAAGGGTTTTAAAGAATTTAAAGTGACC

target: T1, SmpO45; test: SPR (ReDCaT); 300 mM NaCl; 10 mM HEPES, 3 mM EDTA, 0.05% Tween 20, NaCl 150 mM (SmpO49 screens), 300 mM (SmpO45, SmpO408, SmpOUNa screens) or 250 mM (Table S4); pH and temperature not stated; protein 1 uM; high values mean tight binding; details: protein: recombinant; tags: His6-TEV, cleaved; chain copies: 4
In short: (§1)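 Protein with its tag removed was produced in E. coli BL21(DE3)pLysS and purified by nickel-affinity and then size-exclusion chromatography. On a Biacore T200 SA chip with reusable DNA capture, OriT oligonucleotides were captured at 1 μM on Fc2 and a linker alone on Fc1, and protein at 1 μM was injected at 30 μl/min with 60 s contact and 60 s dissociation in 10 mM HEPES, 300 mM NaCl, 3 mM EDTA, 0.05% Tween 20. DNA binding is given as %Rmax.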

Binder	binding signal [%Rmax]
B1	30.8 ± 1.19
B4	21.2 ± 1.26
B5	0.616 ± 0.0355
B6	38.6 ± 1.09
B7	13.5 ± 0.663
B8	7.81 ± 0.57
B13	6.42 ± 0.416
B15	0.641 ± 0.0361
B20	31.8 ± 2.19
B22	33.4 ± 0.753
B24	17.8 ± 1.2

target: T2, SmpO49; test: SPR (ReDCaT); 150 mM NaCl; 10 mM HEPES, 3 mM EDTA, 0.05% Tween 20, NaCl 150 mM (SmpO49 screens), 300 mM (SmpO45, SmpO408, SmpOUNa screens) or 250 mM (Table S4); pH and temperature not stated; protein 1 uM; high values mean tight binding; details: protein: recombinant; tags: His6-TEV, cleaved; chain copies: 4
In short: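 Tag-cleaved protein, expressed in E. coli BL21(DE3)pLysS and purified by nickel-affinity and size-exclusion chromatography, was screened on a Biacore T200 SA chip by reusable DNA capture. OriT oligonucleotides were captured at 1 μM on Fc2, with a control linker on Fc1. Protein at 1 μM was injected at 30 μl/min (60 s contact, 60 s dissociation) in 10 mM HEPES, 150 mM NaCl, 3 mM EDTA, 0.05% Tween 20. DNA binding is reported as %Rmax.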

Binder	binding signal [%Rmax]
B2	12.1 ± 1.41
B3	17 ± 0.325
B9	18.8 ± 0.402
B10	26.8 ± 1.8
B12	6.94 ± 0.948
B14	24.8 ± 1.07
B16	26.3 ± 1.74
B17	26 ± 1.13
B21	0.584 ± 0.045
B23	5.13 ± 0.452

target: T1, SmpO45; test: SPR (ReDCaT); 250 mM NaCl; 10 mM HEPES, 3 mM EDTA, 0.05% Tween 20, NaCl 150 mM (SmpO49 screens), 300 mM (SmpO45, SmpO408, SmpOUNa screens) or 250 mM (Table S4); pH and temperature not stated; protein 1 uM; high values mean tight binding; details: protein: recombinant; tags: His6-TEV, cleaved; chain copies: 4

Binder	binding signal [%Rmax]
B11	0.8
B19	1.6

Target: T3, SmpOSep
Test: as above
Details: protein: recombinant; tags: His6-TEV, cleaved; chain copies: 4

Binder	binding signal [%Rmax]
B11	1.5
B17	1.2

Target: T4, SmpOUNa
Test: SPR (ReDCaT); 300 mM NaCl; 10 mM HEPES, 3 mM EDTA, 0.05% Tween 20, NaCl 150 mM (SmpO49 screens), 300 mM (SmpO45, SmpO408, SmpOUNa screens) or 250 mM (Table S4); pH and temperature not stated; protein 1 uM; high values mean tight binding
Details: protein: recombinant; tags: His6-TEV, cleaved; chain copies: 4
In short: as §1

Binder	binding signal [%Rmax]
B18	1.29 ± 0.0865

Target: T4, SmpOUNa
Test: SPR (ReDCaT); 250 mM NaCl; 10 mM HEPES, 3 mM EDTA, 0.05% Tween 20, NaCl 150 mM (SmpO49 screens), 300 mM (SmpO45, SmpO408, SmpOUNa screens) or 250 mM (Table S4); pH and temperature not stated; protein 1 uM; high values mean tight binding
Details: protein: recombinant; tags: His6-TEV, cleaved; chain copies: 4

Binder	binding signal [%Rmax]
B19	12.4

Target: T5, SmpO408
Test: as above
Details: protein: recombinant; tags: His6-TEV, cleaved; chain copies: 4

Binder	binding signal [%Rmax]
B19	2.9

target: T6, SmpO49-F7K; test: as above; details: protein: recombinant; tags: His6-TEV, cleaved; chain copies: 4

Binder	binding signal [%Rmax]
B19	3.5
